# PMC7862700, “An all-to-all approach to the identification of sequence-specific readers for epigenetic DNA modifications on cytosine”
# How the values were obtained:
# Test in all cases: DAPPL (digital affinity profiling via proximity ligation, sequencing); 10 mM Tris-HCl pH 7.5, 50 mM NaCl, 1 mM DTT, 4% glycerol, room temperature, 30 min; GST-TFs on glutathione beads, 16-mer random dsDNA library, 0.1% formaldehyde crosslink after washing; high values mean tight binding
# FLI1 = molecular target: T1, FLI1 (Homo sapiens, UniProt Q01543 1-452); conditions: protein: recombinant; tags: N-terminal GST; dsDNA, one strand shown
# T1 sequence: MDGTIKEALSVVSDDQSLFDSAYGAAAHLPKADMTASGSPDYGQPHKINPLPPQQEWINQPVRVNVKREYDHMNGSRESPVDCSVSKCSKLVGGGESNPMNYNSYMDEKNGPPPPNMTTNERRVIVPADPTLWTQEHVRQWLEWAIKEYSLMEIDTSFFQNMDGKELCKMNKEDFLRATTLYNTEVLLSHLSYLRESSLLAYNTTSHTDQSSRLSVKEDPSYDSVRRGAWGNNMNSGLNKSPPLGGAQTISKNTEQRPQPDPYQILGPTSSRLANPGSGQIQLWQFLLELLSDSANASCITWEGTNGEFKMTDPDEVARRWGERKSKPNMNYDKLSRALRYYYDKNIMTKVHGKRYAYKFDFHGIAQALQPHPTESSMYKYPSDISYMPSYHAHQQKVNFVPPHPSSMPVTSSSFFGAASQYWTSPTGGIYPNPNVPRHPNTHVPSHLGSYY
# Method in brief: (§1)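 Binding signal is each hexamer's read frequency for a factor divided by its frequency in the tag-only sample. The factors were GST-fused human transcription factors from yeast, captured on glutathione beads, DNA-barcoded and pooled with that sample. Pools were incubated with 200 nmole of a random double-stranded 16-mer DNA library in Tris/NaCl/DTT/glycerol buffer at room temperature for 30 min, then washed, crosslinked with 0.1% formaldehyde, proximity-ligated with BsaI/T4 ligase (1 h, 37 °C), PCR-amplified and sequenced on an Illumina NextSeq500.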
# ELK1 = molecular target: T2, ELK1 (Homo sapiens, UniProt P19419 1-428); conditions: protein: recombinant; tags: N-terminal GST; dsDNA, one strand shown
# T2 sequence: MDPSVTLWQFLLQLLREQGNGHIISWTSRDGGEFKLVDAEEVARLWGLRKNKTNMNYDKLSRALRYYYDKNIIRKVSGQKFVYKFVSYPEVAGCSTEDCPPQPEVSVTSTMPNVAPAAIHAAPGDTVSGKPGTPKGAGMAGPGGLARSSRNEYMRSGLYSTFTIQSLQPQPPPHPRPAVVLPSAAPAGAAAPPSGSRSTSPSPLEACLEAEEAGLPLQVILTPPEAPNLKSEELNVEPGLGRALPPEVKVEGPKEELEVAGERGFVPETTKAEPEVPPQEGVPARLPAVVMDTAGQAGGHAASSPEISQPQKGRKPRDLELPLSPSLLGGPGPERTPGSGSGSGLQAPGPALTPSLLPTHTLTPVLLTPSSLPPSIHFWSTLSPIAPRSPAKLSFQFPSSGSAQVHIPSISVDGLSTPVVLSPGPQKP
# Method in brief: as §1
# GABPA = molecular target: T3, GABPA (Homo sapiens, UniProt Q06546 1-454); conditions: protein: recombinant; tags: N-terminal GST; dsDNA, one strand shown
# T3 sequence: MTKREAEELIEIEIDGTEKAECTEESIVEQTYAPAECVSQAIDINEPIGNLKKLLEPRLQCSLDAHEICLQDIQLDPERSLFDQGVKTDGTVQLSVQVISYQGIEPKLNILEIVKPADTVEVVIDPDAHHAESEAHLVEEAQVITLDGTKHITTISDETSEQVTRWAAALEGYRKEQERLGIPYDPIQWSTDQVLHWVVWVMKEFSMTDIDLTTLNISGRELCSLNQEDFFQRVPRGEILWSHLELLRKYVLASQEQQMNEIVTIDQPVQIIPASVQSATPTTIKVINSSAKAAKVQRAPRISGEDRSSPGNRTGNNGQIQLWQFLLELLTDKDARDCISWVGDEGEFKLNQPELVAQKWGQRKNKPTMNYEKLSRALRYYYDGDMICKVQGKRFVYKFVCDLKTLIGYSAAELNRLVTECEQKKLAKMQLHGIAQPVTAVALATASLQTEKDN
# Method in brief: as §1
# ERG = molecular target: T4, ERG (Homo sapiens, UniProt P11308 1-479); conditions: protein: recombinant; tags: N-terminal GST; dsDNA, one strand shown
# T4 sequence: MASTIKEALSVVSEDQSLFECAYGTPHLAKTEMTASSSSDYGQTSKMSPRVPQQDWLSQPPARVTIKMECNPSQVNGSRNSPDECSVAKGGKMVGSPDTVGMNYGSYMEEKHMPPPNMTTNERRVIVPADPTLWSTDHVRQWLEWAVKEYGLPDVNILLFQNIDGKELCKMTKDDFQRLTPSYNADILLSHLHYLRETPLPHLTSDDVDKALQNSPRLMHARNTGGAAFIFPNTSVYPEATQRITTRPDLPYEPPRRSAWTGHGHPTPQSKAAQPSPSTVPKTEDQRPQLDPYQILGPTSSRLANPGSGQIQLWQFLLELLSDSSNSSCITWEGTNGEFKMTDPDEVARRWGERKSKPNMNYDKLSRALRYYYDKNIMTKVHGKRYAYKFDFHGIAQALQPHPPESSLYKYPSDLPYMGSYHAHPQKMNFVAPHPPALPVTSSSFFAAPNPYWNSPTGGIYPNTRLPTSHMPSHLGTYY
# Method in brief: as §1
# ELF1 = ELF1 (Homo sapiens, UniProt P32519 1-619); conditions: protein: recombinant; tags: N-terminal GST; dsDNA, one strand shown
# ELF1, sequence (P32519 whole entry): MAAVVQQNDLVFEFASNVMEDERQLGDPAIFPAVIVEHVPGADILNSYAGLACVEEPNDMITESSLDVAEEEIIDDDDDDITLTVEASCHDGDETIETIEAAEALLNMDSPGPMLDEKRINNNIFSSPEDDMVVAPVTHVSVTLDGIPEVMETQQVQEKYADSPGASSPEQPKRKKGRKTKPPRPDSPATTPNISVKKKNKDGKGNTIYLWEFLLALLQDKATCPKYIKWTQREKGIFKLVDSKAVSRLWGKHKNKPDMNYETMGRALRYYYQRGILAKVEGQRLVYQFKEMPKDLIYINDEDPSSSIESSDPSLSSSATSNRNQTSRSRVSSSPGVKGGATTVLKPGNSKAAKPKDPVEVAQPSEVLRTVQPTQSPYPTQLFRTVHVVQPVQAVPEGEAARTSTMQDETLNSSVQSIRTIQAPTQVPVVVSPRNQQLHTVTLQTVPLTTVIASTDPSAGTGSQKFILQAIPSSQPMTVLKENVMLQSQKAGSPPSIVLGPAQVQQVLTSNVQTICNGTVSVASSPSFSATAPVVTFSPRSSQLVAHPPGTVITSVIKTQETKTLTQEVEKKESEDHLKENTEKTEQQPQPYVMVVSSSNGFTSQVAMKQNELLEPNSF
# Method in brief: as §1
# EHF = molecular target: T5, EHF (Homo sapiens, UniProt Q9NZC4 1-300); conditions: protein: recombinant; tags: N-terminal GST; dsDNA, one strand shown
# T5 sequence: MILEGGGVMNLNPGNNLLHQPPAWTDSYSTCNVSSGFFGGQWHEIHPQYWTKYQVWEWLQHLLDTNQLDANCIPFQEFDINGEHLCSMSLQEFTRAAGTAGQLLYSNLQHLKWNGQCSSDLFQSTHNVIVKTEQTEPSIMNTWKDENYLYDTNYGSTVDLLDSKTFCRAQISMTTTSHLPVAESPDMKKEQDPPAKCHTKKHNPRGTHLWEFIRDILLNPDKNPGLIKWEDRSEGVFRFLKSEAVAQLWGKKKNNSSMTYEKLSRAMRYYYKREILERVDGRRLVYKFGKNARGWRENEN
# Method in brief: as §1
# SPI1 = SPI1 (Homo sapiens, UniProt P17947 1-270); conditions: protein: recombinant; tags: N-terminal GST; dsDNA, one strand shown
# Method in brief: as §1
# SPIB = SPIB (Homo sapiens, UniProt Q01892 1-262); conditions: protein: recombinant; tags: N-terminal GST; dsDNA, one strand shown
# SPIB, sequence (Q01892 whole entry): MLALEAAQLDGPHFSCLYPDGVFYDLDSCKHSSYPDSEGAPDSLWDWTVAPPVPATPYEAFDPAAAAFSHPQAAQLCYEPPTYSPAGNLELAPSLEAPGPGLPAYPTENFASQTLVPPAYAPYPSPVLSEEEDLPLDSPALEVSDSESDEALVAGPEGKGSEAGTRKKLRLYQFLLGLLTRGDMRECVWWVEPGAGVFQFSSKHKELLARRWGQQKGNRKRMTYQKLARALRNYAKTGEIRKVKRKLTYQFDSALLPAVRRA
# Method in brief: as §1
# ELK3 = molecular target: T6, ELK3 (Homo sapiens, UniProt P41970 1-407); conditions: protein: recombinant; tags: N-terminal GST; dsDNA, one strand shown
# T6 sequence: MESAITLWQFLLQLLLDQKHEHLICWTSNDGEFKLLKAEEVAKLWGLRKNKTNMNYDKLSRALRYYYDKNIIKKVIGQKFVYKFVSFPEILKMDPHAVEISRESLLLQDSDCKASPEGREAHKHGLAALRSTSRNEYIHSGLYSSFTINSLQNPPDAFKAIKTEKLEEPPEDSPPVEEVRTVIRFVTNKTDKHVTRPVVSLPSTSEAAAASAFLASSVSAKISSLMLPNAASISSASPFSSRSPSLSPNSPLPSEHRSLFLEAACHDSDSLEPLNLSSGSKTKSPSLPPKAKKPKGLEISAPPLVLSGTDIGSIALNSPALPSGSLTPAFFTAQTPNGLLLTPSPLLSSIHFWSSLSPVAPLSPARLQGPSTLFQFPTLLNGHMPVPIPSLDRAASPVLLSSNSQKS
# Method in brief: as §1
# FEV = molecular target: T7, FEV (Homo sapiens, UniProt Q99581 1-238); conditions: protein: recombinant; tags: N-terminal GST; dsDNA, one strand shown
# T7 sequence: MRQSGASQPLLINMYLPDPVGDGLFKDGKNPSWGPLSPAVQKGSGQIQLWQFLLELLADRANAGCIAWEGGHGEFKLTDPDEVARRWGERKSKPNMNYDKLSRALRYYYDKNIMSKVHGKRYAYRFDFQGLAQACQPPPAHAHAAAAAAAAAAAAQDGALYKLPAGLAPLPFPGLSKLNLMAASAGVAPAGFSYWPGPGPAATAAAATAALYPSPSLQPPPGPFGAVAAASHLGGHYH
# Method in brief: as §1
# ETV5 = ETV5 (Homo sapiens, UniProt P41161 1-510); conditions: protein: recombinant; tags: N-terminal GST; dsDNA, one strand shown
# ETV5, sequence (P41161 whole entry): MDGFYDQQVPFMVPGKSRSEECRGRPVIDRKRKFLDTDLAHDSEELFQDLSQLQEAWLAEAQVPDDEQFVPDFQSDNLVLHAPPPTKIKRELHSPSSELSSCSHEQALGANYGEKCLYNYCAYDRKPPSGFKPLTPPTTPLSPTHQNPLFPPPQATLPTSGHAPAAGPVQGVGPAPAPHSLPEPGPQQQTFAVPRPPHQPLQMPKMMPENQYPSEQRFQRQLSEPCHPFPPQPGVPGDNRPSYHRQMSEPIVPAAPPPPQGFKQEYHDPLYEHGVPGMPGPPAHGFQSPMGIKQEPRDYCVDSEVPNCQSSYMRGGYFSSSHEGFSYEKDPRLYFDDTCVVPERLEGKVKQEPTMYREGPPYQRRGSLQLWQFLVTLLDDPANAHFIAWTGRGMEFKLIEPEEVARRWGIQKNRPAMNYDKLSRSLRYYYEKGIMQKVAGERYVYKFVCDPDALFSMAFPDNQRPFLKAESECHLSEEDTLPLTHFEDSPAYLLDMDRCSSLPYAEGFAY
# Method in brief: as §1
# HSF1 = HSF1 (Homo sapiens, UniProt Q00613 1-529); conditions: protein: recombinant; tags: N-terminal GST; chain copies: 3; dsDNA, one strand shown
# HSF1, sequence (Q00613 whole entry): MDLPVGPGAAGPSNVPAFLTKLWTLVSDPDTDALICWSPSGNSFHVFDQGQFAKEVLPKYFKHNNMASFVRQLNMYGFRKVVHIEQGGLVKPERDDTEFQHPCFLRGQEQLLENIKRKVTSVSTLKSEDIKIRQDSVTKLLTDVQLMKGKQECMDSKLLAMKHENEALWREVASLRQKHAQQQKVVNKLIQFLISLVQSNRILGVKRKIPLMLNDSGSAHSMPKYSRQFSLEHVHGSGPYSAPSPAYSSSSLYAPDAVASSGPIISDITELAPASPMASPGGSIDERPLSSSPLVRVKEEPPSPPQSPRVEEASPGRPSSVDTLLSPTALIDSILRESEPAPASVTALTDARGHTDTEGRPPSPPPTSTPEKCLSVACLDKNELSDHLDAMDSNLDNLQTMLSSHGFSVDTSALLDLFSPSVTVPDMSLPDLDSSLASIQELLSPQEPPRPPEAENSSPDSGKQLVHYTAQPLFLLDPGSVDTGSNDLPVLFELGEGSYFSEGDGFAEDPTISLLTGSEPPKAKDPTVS
# Method in brief: as §1
# SPIC = molecular target: T8, SPIC (Homo sapiens, UniProt Q8N5J4 1-248); conditions: protein: recombinant; tags: N-terminal GST; dsDNA, one strand shown
# T8 sequence: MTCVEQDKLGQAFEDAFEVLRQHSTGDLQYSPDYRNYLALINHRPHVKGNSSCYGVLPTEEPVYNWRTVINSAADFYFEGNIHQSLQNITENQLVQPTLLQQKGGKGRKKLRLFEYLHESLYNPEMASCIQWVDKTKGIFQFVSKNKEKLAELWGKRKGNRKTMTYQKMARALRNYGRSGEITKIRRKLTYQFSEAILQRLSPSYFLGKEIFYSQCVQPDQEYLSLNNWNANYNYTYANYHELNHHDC
# Method in brief: as §1
# ELF4 = ELF4 (Homo sapiens, UniProt Q99607 1-663); conditions: protein: recombinant; tags: N-terminal GST; dsDNA, one strand shown
# ELF4, sequence (Q99607 whole entry): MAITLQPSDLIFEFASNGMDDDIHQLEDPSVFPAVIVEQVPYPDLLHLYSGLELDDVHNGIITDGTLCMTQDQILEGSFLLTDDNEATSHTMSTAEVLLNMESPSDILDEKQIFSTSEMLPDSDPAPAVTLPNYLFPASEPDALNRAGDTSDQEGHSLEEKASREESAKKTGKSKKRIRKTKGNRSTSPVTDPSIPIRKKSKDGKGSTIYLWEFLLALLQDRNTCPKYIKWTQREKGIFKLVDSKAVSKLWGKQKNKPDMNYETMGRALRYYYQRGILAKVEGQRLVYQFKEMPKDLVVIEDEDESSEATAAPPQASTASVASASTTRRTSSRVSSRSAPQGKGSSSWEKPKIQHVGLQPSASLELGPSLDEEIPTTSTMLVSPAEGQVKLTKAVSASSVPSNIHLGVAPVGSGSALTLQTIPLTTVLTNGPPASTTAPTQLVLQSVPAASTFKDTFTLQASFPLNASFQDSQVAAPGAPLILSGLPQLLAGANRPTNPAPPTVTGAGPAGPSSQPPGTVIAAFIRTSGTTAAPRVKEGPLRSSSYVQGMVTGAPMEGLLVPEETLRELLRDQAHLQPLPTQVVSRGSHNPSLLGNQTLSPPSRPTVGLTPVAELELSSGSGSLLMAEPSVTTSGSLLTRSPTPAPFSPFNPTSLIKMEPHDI
# Method in brief: as §1
# ELK4 = molecular target: T9, ELK4 (Homo sapiens, UniProt P28324-2 1-405); conditions: protein: recombinant; tags: N-terminal GST; dsDNA, one strand shown
# T9 sequence: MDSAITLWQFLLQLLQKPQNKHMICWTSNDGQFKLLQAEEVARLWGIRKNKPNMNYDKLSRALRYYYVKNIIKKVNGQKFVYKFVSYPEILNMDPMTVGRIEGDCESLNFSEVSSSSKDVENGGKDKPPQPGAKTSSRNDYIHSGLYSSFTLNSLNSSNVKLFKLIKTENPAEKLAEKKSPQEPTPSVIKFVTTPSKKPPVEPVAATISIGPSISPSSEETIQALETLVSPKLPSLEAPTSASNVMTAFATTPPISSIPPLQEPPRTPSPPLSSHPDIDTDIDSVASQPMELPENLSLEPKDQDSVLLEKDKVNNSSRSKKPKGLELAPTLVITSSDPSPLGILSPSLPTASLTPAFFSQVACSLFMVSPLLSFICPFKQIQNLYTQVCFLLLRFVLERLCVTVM
# Method in brief: as §1
# ETV2 = molecular target: T10, ETV2 (Homo sapiens, UniProt O00321 1-342); conditions: protein: recombinant; tags: N-terminal GST; dsDNA, one strand shown
# T10 sequence: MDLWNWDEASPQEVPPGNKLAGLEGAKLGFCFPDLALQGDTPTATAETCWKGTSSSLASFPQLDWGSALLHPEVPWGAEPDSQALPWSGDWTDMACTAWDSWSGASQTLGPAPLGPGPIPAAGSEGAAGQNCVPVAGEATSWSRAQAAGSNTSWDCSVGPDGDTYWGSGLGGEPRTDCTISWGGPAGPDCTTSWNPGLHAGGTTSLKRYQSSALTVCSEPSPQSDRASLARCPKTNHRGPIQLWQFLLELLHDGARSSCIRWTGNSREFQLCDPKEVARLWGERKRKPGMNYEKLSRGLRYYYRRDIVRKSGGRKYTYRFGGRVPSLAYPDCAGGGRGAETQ
# Method in brief: as §1
# ELF3 = molecular target: T11, ELF3 (Homo sapiens, UniProt P78545 1-371); conditions: protein: recombinant; tags: N-terminal GST; dsDNA, one strand shown
# T11 sequence: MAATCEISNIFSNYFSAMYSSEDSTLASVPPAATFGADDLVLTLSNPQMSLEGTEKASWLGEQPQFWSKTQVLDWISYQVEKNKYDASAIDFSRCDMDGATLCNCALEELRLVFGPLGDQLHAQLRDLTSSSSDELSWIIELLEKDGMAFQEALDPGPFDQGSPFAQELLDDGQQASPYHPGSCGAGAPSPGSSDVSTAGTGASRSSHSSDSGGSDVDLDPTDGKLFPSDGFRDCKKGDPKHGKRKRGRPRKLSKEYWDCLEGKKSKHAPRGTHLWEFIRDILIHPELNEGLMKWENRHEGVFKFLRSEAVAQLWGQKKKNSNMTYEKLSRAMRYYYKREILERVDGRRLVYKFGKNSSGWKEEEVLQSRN
# Method in brief: as §1
# CRX = CRX (Homo sapiens, UniProt O43186 1-299); conditions: protein: recombinant; tags: N-terminal GST; dsDNA, one strand shown
# CRX, sequence (O43186 whole entry): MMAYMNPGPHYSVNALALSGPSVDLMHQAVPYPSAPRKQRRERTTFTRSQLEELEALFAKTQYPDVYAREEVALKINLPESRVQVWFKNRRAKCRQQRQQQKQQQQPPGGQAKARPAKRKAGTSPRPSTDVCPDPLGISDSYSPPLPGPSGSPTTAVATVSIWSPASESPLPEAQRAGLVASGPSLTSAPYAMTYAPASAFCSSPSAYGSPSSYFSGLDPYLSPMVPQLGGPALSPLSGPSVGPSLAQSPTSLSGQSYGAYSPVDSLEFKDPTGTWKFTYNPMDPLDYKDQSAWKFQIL
# Method in brief: as §1
# ETV1 = ETV1 (Homo sapiens, UniProt P50549 1-477); conditions: protein: recombinant; tags: N-terminal GST; dsDNA, one strand shown
# ETV1, sequence (P50549 whole entry): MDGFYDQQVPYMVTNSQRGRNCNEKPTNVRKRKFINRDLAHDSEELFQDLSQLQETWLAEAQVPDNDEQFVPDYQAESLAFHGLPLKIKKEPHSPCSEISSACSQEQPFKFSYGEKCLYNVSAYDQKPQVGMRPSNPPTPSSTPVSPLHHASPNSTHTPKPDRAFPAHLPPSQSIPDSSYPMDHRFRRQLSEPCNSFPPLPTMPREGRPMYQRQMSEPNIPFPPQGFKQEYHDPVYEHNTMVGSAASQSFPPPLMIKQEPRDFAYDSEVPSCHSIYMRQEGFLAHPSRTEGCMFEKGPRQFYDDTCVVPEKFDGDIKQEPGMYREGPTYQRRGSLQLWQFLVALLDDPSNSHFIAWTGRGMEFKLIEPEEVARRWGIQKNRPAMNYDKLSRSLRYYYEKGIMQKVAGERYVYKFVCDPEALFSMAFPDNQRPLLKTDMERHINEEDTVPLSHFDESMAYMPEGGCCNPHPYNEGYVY
# Method in brief: as §1
sequence,measurement,setting,value
CTCGGC,binding signal,FLI1,"1.47 fold enrichment (6-mer frequency, TF over GST control)"
same,binding signal,ELK1,"1.33 fold enrichment (6-mer frequency, TF over GST control)"
same,binding signal,GABPA,"1.39 fold enrichment (6-mer frequency, TF over GST control)"
same,binding signal,ERG,"1.26 fold enrichment (6-mer frequency, TF over GST control)"
same,binding signal,ELF1,"1.38 fold enrichment (6-mer frequency, TF over GST control)"
same,binding signal,EHF,"1.52 fold enrichment (6-mer frequency, TF over GST control)"
same,binding signal,SPI1,"1.45 fold enrichment (6-mer frequency, TF over GST control)"
same,binding signal,SPIB,"1.27 fold enrichment (6-mer frequency, TF over GST control)"
same,binding signal,ELK3,"1.39 fold enrichment (6-mer frequency, TF over GST control)"
same,binding signal,FEV,"1.29 fold enrichment (6-mer frequency, TF over GST control)"
same,binding signal,ETV5,"1.41 fold enrichment (6-mer frequency, TF over GST control)"
same,binding signal,HSF1,"1.31 fold enrichment (6-mer frequency, TF over GST control)"
same,binding signal,SPIC,"1.26 fold enrichment (6-mer frequency, TF over GST control)"
same,binding signal,ELF4,"1.56 fold enrichment (6-mer frequency, TF over GST control)"
same,binding signal,ELK4,"1.39 fold enrichment (6-mer frequency, TF over GST control)"
same,binding signal,ETV2,"1.34 fold enrichment (6-mer frequency, TF over GST control)"
same,binding signal,ELF3,"1.52 fold enrichment (6-mer frequency, TF over GST control)"
same,binding signal,CRX,"1.13 fold enrichment (6-mer frequency, TF over GST control)"
same,binding signal,ETV1,"1.54 fold enrichment (6-mer frequency, TF over GST control)"
